Assay outcomes as filed in PubChem BioAssay.
Gli-Sufu antag – Gli-Sufu pathway antagonism. inhibition, % at 5 µM. AID 588413. Sufu-KO-LIGHT fibroblasts, Gli luciferase reporter luminescence. 340,000 tested, 0.74% active;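 active = inhibition above about 55%, limit read from the data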
COUP-TFII inh – blocks human COUP-TFII nuclear receptor | P24468 | HEK293T NGFI-A luciferase reporter, luminescence | inhibition, % at 8.6 µM | 370,000 tested, 0.7% active | AID 686940;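 active = inhibition above a per-plate cutoff, mean inhibition of test wells between control levels plus 3 SD, cut at about 38% in these data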;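 also: cells cotransfected with COUP-TFII expression vector driving the NGFI-A reporter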
Target sequence (P24468 whole entry, looked up): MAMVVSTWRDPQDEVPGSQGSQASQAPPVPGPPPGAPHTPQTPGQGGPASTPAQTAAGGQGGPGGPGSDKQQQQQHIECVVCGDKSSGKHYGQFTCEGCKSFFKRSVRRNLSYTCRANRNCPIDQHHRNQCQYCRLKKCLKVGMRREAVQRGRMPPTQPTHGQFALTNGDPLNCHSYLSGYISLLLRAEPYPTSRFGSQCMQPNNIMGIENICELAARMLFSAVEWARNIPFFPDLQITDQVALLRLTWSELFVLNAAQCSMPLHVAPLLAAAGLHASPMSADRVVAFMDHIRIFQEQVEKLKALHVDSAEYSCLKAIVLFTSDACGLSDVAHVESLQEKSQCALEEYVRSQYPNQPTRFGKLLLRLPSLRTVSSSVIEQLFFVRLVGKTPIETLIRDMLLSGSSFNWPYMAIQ
NCOA1 inh – inhibitors of human steroid receptor coactivator 1 (SRC1); AID 588354; Q15788; HEK293 GAL4-SRC1 luciferase reporter, luminescence; 360,000 tested, 0.12% active; inhibition, % at 3.6 µM;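 active = inhibition above the campaign mean plus 3 SD, with each screening campaign given its own cutoff, cut at about 60% in these data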
SRC2 inh – inhibits human steroid receptor coactivator 2; inhibition, % at 9 µM; HEK293 GAL4-SRC2 luciferase reporter, luminescence; 370,000 tested, 0.17% active; Q15596;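 active = inhibition above the mean inhibition of all tested compounds plus 3 SD, set per campaign, cut at about 52% in these data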
NCOA3 inh – inhibitors of human steroid receptor coactivator 3 (SRC3). HEK293 GAL4-SRC3 luciferase reporter, luminescence. inhibition, % at 3.6 µM. 360,000 tested, 0.17% active;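 active = inhibition above a per-campaign cutoff, the mean of all compounds plus 3 SD, cut at about 60% in these data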;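 also: higher means less SRC3-driven luciferase light from the GAL4 reporter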
LRH-1 inv ag – inverse agonists of human LRH-1 (NR5A2); O00482; HEK293T StAR-luciferase reporter, LRH-1 transfected, 24 h; inhibition, % at 3.6 µM; 360,000 tested, 0.13% active;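 active = inhibition above the mean inhibition of all tested compounds plus 3 SD, cut at about 73% in these data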
Gli antag conf – confirmation of Gli-SUFU pathway antagonists; Sufu-KO-LIGHT cells, Gli luciferase reporter, luminescence; shares compounds with Gli-Sufu antag; inhibition, % at 5 µM; AID 602428; 2,500 tested, 40% active;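 active = mean inhibition at 5 µM reaching about 45%, limit read from the data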
SufuKO cytotox – counter-screen for Gli-SUFU antagonists: cytotoxicity; shares compounds with Gli-Sufu antag; Sufu-KO-LIGHT cells cytotoxicity, ATP luminescence; cytotoxicity, % at 5 µM; 2,500 tested, 32% active;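 active = mean cytotoxicity at 5 µM above about 25%, limit read from the data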;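 also: cells exposed to compound overnight for roughly 16 to 18 hours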
Wnt3a cs – Wnt3a reporter inhibition counter-screen | Wnt-LIGHT cells, Wnt3a-driven luciferase reporter, luminescence | shares compounds with Gli-Sufu antag | 2,500 tested, 20% active | inhibition, % at 6.25 µM;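 active = mean inhibition above about 25%, limit read from the data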
Of the large screens only hits and unclear results are named; the others gave an inactive call (follow-up assays come after a bar, where shown). Only some compounds are listed: those with a hit (about 1.3% of all), similar ones and a draw of the others.

CC(=O)Nc1c(Br)cc2c(c1Br)C(=O)c1ccccc1-2	none
O=C(CCN1C(=O)/C(=C/c2ccccc2F)SC1=S)NCCCN1CCOCC1	none
CCCc1sc(N/N=C/c2ccccn2)nc1-c1ccc(Br)cc1	Gli-Sufu antag 64 | Gli antag conf 80 | SufuKO cytotox inactive | Wnt3a cs 88
CC(C)(C)c1nnc(N/N=C/c2ccccc2O)n(N)c1=O	Gli-Sufu antag 61, NCOA1 inh 70, NCOA3 inh 79 | Gli antag conf 71 | SufuKO cytotox 51 | Wnt3a cs 55
COc1ccccc1C(=O)NC1CCCCN(Cc2ccccc2C)C1=O (stereo not drawn)	none (no result: Gli-Sufu antag, NCOA1 inh, NCOA3 inh, LRH-1 inv ag)
O=C(CCc1nc(-c2ccccc2F)no1)NCCc1c[nH]c2ccccc12	none (no result: Gli-Sufu antag, NCOA1 inh, NCOA3 inh, LRH-1 inv ag)
O=C(C1CCC1)N1CCc2cc(S(=O)(=O)C3CCN(Cc4ccc(F)cc4)CC3)ccc21	none (no result: Gli-Sufu antag, NCOA1 inh, NCOA3 inh, LRH-1 inv ag)
COc1ccccc1OC(C)C(=O)Nc1nc(-c2ccc(S(=O)(=O)N3CCOCC3)cc2)cs1 (stereo not drawn)	none
CCC(=O)NC1CCN(C(=S)NC)CC1	Gli-Sufu antag 57 | Gli antag conf inactive | SufuKO cytotox inactive | Wnt3a cs inactive
CN1CCN(C(=O)c2cc3ccccc3[nH]2)CC1	none | Gli antag conf inactive | SufuKO cytotox inactive | Wnt3a cs inactive
CN1CCN(C(CNC(=O)C(=O)Nc2ccc3c(c2)OCO3)c2ccc(F)cc2)CC1 (stereo not drawn)	none | Gli antag conf inactive | SufuKO cytotox inactive | Wnt3a cs inactive
COc1ccccc1-c1cc2nc(C)c(CCC(=O)NCc3ccc(F)cc3)c(C)n2n1	none
COc1ccc(-c2nc3c(C(=O)NCCN(C)C)cccc3c3ccccc23)cc1	none
CC(C)C(C)(C#N)NC(=O)CSc1nnc(-c2ccncc2)n1Cc1ccccc1 (stereo not drawn)	Gli-Sufu antag 95 | Gli antag conf inactive | SufuKO cytotox inactive | Wnt3a cs inactive
Cc1cc(/C=C(\C#N)C(=O)Nc2ccccc2)c(C)n1-c1ccc(C(=O)O)cc1	none
CC(C)(C)c1[nH]nc2c1C(c1ccco1)C(C#N)=C(N)O2 (stereo not drawn)	none | Gli antag conf inactive | SufuKO cytotox inactive | Wnt3a cs inactive
O=C(NCc1ccccc1)Nc1ccccc1C(=O)N1CCCC1	none (no result: Gli-Sufu antag, NCOA1 inh, NCOA3 inh, LRH-1 inv ag)
CCOC(=O)c1ccccc1NC(=O)Nc1ccc(OC)c(OC)c1	Gli-Sufu antag 62 | Gli antag conf inactive | SufuKO cytotox inactive | Wnt3a cs inactive
COc1ccc(OC)c(CN2C(=O)COc3ccccc3C2c2nnnn2C2CCCC2)c1 (stereo not drawn)	none (no result: Gli-Sufu antag, NCOA1 inh, NCOA3 inh, LRH-1 inv ag)
COc1ccc(OC)c(CN2C(=O)CSCC2(C)c2nnnn2C2CCCC2)c1 (stereo not drawn)	none (no result: Gli-Sufu antag, NCOA1 inh, NCOA3 inh, LRH-1 inv ag)
CN(C)c1cccc(/C=C2\CC3(OC(=O)c4ccc(F)cc4)CCCN2C3)c1 (stereo not drawn)	none (no result: Gli-Sufu antag, NCOA1 inh, NCOA3 inh, LRH-1 inv ag)
O=C(Nc1ccc(F)cc1)OCc1cn(Cc2ccc(F)cc2F)nn1	none (no result: Gli-Sufu antag, NCOA1 inh, NCOA3 inh, LRH-1 inv ag)
CC1CCCCN1C(=O)Cn1cnc2cc([N+](=O)[O-])ccc2c1=O (stereo not drawn)	Gli-Sufu antag 55 | Gli antag conf inactive | SufuKO cytotox inactive | Wnt3a cs inactive
C=CCOc1ccc(CN(C)c2ccc(S(=O)(=O)N3CCN(C)CC3)cc2[N+](=O)[O-])cc1	none
COc1cc(NC(=O)C2CCCN(S(=O)(=O)c3ccc(C)c(C)c3)C2)cc(OC)c1 (stereo not drawn)	none (no result: Gli-Sufu antag, NCOA1 inh, NCOA3 inh, LRH-1 inv ag)
C[C@H]1[C@@H](N(C)Cc2ccccc2)CC[C@@]23CCCN2C(=O)CCC[C@@H]13	none (no result: Gli-Sufu antag, NCOA1 inh, SRC2 inh, NCOA3 inh, LRH-1 inv ag)
O=C1CCC2(CCC(c3ccccc3)CC2)N1CCO (stereo not drawn)	none (no result: Gli-Sufu antag, NCOA1 inh, NCOA3 inh, LRH-1 inv ag)
O=C(Cc1c(F)cccc1Cl)OCC(=O)c1ccc[nH]1	Gli-Sufu antag 56 | Gli antag conf inactive | SufuKO cytotox inactive | Wnt3a cs inactive
Cc1cc2cc(CN(CC3CCCO3)C(=S)Nc3ccccc3)c(=O)[nH]c2cc1C (stereo not drawn)	Gli-Sufu antag 63 | Gli antag conf 80 | SufuKO cytotox 50 | Wnt3a cs inactive
CCc1cc(=O)oc2cc(C)cc(OCC(=O)N[C@@H](CSCc3ccccc3)C(=O)O)c12	Gli-Sufu antag 57 | Gli antag conf inactive | SufuKO cytotox inactive | Wnt3a cs inactive
C=CCN(CC#CC(=C)C)Cc1ccccc1	none (no result: Gli-Sufu antag, NCOA1 inh, NCOA3 inh, LRH-1 inv ag)
COc1cc(OC)cc(C(=O)N2CC(=O)Nc3ccccc32)c1	none | Gli antag conf inactive | SufuKO cytotox 48 | Wnt3a cs inactive
COc1ccc(C(CCN(Cc2ccc(OC)c(OC)c2)C(C)=O)c2ccccc2)cc1 (stereo not drawn)	Gli-Sufu antag 57 | Gli antag conf inactive | SufuKO cytotox inactive | Wnt3a cs inactive
COC(=O)c1ccc(CN2CCCC(C(=O)Nc3cccc(-n4cccn4)c3)C2)cc1 (stereo not drawn)	none | Gli antag conf inactive | SufuKO cytotox inactive | Wnt3a cs inactive
COc1ccccc1CCNC(=O)C(=O)NCCC1CCCCN1S(=O)(=O)c1ccccc1 (stereo not drawn)	none
CN(C(=O)c1ccc(NC(=O)Cc2cccc(NC(=O)C3CCCN(C(=O)C4CCC4)C3)c2)cc1)C1CCCC1 (stereo not drawn)	Gli-Sufu antag 57 | Gli antag conf inactive | SufuKO cytotox inactive | Wnt3a cs inactive
c1ccc(CN2CCC(Nc3nc(-c4ccccc4)nc4ccccc34)CC2)cc1	none
COc1ccc(C(CC(=O)O)NC(=O)COc2ccccc2)cc1 (stereo not drawn)	none | Gli antag conf inactive | SufuKO cytotox inactive | Wnt3a cs inactive
CN(C)c1ccc(C=C2SC(=S)NC2=O)cc1	none
CC(C)(C)OC(=O)N1CCC(c2cc(-c3cccs3)n[nH]2)CC1	Gli-Sufu antag 57 | Gli antag conf inactive | SufuKO cytotox inactive | Wnt3a cs inactive
NNC(=O)c1csc(-c2cccc(C(F)(F)F)c2)n1	Gli-Sufu antag 95 | Gli antag conf inactive | SufuKO cytotox inactive | Wnt3a cs inactive
CCOC(=O)c1ccc(NC(=O)Nc2ccc(OC)c(OC)c2)cc1	Gli-Sufu antag 61 | Gli antag conf inactive | SufuKO cytotox inactive | Wnt3a cs inactive
C=CCn1c(COc2ccccc2)nnc1SCC(=O)Nc1ccc(Oc2ccccc2)cc1	none (no result: Gli-Sufu antag, NCOA1 inh, NCOA3 inh, LRH-1 inv ag)
CCC1Sc2ccc(S(=O)(=O)Nc3ccc(OC)cc3)cc2NC1=O (stereo not drawn)	none
CCOc1ccc(-n2c(-c3ccc(Cl)cc3)c[n+]3c2SCC3)cc1	Gli-Sufu antag 78 | Gli antag conf 74 | SufuKO cytotox 30 | Wnt3a cs inactive
COc1ccccc1N1CCN(C(=O)c2cc3sccc3n2C)CC1	Gli-Sufu antag 92 | Gli antag conf inactive | SufuKO cytotox inactive | Wnt3a cs inactive
